Results from PubChem BioAssay AID1159580 (chemical genetic matrix, 2015).
Hit rate of the full screen: of about 5,500 compounds, about 2,000 (36%) were called active. Roughly 18% stayed inconclusive and do not appear here. Rule as the data show it: active = normalized growth mostly below about 0.91 (no sharp cut-off); inconclusive = no clear call, values can overlap the other calls; inactive = mostly above about 0.92. The list shows a part of the results.

Assay: chemical genetic growth profiling, strain panel (AID 1159580);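 also: tested at 20 µM; growth read once vehicle control cultures reached saturation at 30 °C; 1 = growth at the plate median or of vehicle wells; lower values mean less growth of the strain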
Settings: S. cerevisiae deletion strains, growth OD

Measured: normalized growth

CS(=O)(=O)/C(C#N)=C/c1ccccc1OCc1c(Cl)cccc1Cl
inactive: locus YAR019C, strain CDC15, active compounds read low 0.978 | locus YBL105C, strain PKC1, active compounds read low 0.958 | locus YBR135W, strain CKS1, active compounds read low 0.964 | locus YBR136W, strain MEC1, active compounds read low 0.958 | locus YBR160W, strain CDC28, active compounds read low 0.954 | locus YDL017W, strain CDC7, active compounds read low 0.961 | locus YDL028C, strain MPS1, active compounds read low 0.956 | locus YDL101C, strain DUN1, active compounds read low 0.958 | locus YDL108W, strain KIN28, active compounds read low 0.942 | locus YDL132W, strain cdc53, active compounds read low 0.96 | locus YDL214C, strain PRR2, active compounds read low 0.926 | locus YDR052C, strain DBF4, active compounds read low 0.957 | locus YDR054C, strain cdc34, active compounds read low 0.975 | locus YDR226W, strain ADK1, active compounds read low 0.969 | locus YDR477W, strain SNF1, active compounds read low 0.943 | locus YER123W, strain YCK3, active compounds read low 0.913 | locus YER133W, strain GLC7, active compounds read low 0.953 | locus YFL009W, strain cdc4, active compounds read low 0.977 | locus YFL029C, strain CAK1, active compounds read low 0.979 | locus YFR003C, strain YPI1, active compounds read low 0.965 | locus YFR019W, strain FAB1, active compounds read low 0.961 | locus YFR028C, strain CDC14, active compounds read low 0.974 | locus YGR040W, strain KSS1, active compounds read low 0.91 | locus YGR052W, strain FMP48, active compounds read low 0.97 | locus YGR092W, strain DBF2, active compounds read low 0.934 | locus YHR030C, strain SLT2, active compounds read low 1.02 | locus YHR079C, strain IRE1, active compounds read low 1.03 | locus YHR082C, strain KSP1, active compounds read low 1.01 | locus YHR205W, strain SCH9, active compounds read low 0.916 | locus YIL147C, strain SLN1, active compounds read low 0.956 | locus YJL095W, strain BCK1, active compounds read low 0.976 | locus YJL128C, strain PBS2, active compounds read low 0.918 | locus YJL157C, strain FAR1, active compounds read low 0.95 | locus YJR016C, strain ILV3, active compounds read low 0.973 | locus YJR066W, strain TOR1 (second series), active compounds read low 0.947 | locus YJR066W, strain TOR1, active compounds read low 1.04 | locus YKL048C, strain ELM1, active compounds read low 0.901 | locus YKL067W, strain YNK1, active compounds read low 0.942 | locus YKL101W, strain HSL1, active compounds read low 0.892 | locus YKL193C, strain SDS22, active compounds read low 0.968 | locus YKL203C, strain TOR2, active compounds read low 0.996 | locus YLR113W, strain HOG1, active compounds read low 0.866 | locus YLR133W, strain CKI1, active compounds read low 0.92 | locus YLR403W, strain SFP1, active compounds read low 0.885 | locus YML070W, strain DAK1, active compounds read low 0.923 | locus YMR001C, strain CDC5, active compounds read low 0.966 | locus YMR205C, strain PFK2 (second series), active compounds read low 0.953 | locus YMR277W, strain FCP1, active compounds read low 0.978 | locus YNL006W, strain LST8, active compounds read low 0.973 | locus YNL020C, strain ARK1, active compounds read low 0.926 | locus YNL161W, strain CBK1, active compounds read low 0.964 | locus YNL183C, strain NPR1, active compounds read low 1.02 | locus YNL207W, strain RIO2, active compounds read low 0.946 | locus YNL222W, strain SSU72, active compounds read low 0.966 | locus YNL307C, strain MCK1 (second series), active compounds read low 0.945 | locus YOL078W, strain AVO1, active compounds read low 0.962 | locus YOL136C, strain PFK27, active compounds read low 0.879 | locus YOR061W, strain CKA2, active compounds read low 0.922 | locus YOR119C, strain RIO1, active compounds read low 0.986 | locus YOR231W, strain MKK1, active compounds read low 0.948 | locus YOR329C, strain SCD5, active compounds read low 0.968 | locus YPL031C, strain PHO85, active compounds read low 0.934 | locus YPL153C, strain RAD53, active compounds read low 0.95 | locus YPL204W, strain HRR25, active compounds read low 0.897 | locus YPL209C, strain IPL1, active compounds read low 0.967 | locus YPL256C, strain CLN2, active compounds read low 0.979 | locus YPR025C, strain CCL1, active compounds read low 0.969 | locus YPR106W, strain ISR1, active compounds read low 0.948 | locus YPR111W, strain DBF20, active compounds read low 0.924 | strain NNK1, active compounds read low 0.966 | strain TSCII, active compounds read low 0.962
